Inconclusive results are not listed. Calls of active or inactive are those of the source. Calls follow the shape of the full dose curve.
% is scaled to controls: 0 for no effect and ±100 for the full control effect.

This experiment can be described thus: qHTS assay to identify small molecule agonists of the NFkB signaling pathway - cell viability counter screen (AID 1159515). Also: nearly all actives have a fitted effect of over 55% in size. The note with it: NFkB-bla ME-180 viability, CellTiter-Glo luminescence, 5 h; series mostly up to 61 µM. An excerpt: National Center for Advancing Translational Sciences [NCATS]
NIH Chemical Genomics Center [NCGC]
U.S. Environmental Protection Agency [EPA]
National Institutes of Environmental Health Sciences [NIEHS]
National Toxicology Program [NTP]
U.S. Food and Drug Administration [FDA]
Transcription factors and their stimulated target gene expression play pivotal roles across many cellular processes including responses to environmental stimuli. Proper regulation of associated pathways is critical to maintain cell health and function. Constitutive activation of transcription factor pathways has been implicated in tumors as it may block cellular functions such as apoptosis and lead to invasion and metastasis. One important transcription factor that stimulates gene expression in response to cytokines, UV radiation, and other stimuli is nuclear factor-kappa B (NFkB). To measure activation of the NFkB pathway, the CellSensor NFkB-bla ME-180 cell line (Life Technologies, Carlsbad, CA) that stably expresses beta-lactamase reporter gene under the regulation of a NF-kB response element was used. This assay allows measurement of the NFkB pathway activity induced by compounds in a ME-180 cell line. This system quantitates NF-kB activity using a FRET-based assay system where beta-lactamase expression disrupts FRET, allowing for fluorescent measurement of activity. This cell line has been used to screen the Tox21 10K compound library and to identify compounds that induce the NFkB pathway activity. The cytotoxicity of the Tox21 compound library against the NFkB-bla ME-180 cell line was tested in parallel by measuring cell viability using the CellTiter-Glo assay in the same wells.
Tox21 Assay Protocol Summary:
NFkB-bla ME-180 cells were dispensed at 2,000 cells/6 uL of assay medium per well into black wall/clear-bottom 1536-well plates using a Multidrop Combi (ThermoFisher Scientific, Waltham, MA) dispenser. After the assay plates were incubated at 37 C and 5% CO2 for an overnight, 23 nL of compounds dissolved in DMSO, positive controls or DMSO only was transferred to the assay plate by a Pintool station (Kalypsys, San Diego, CA). The assay plates were incubated at 37 C and 5% CO2 for 5 hr. One uL of LiveBLAzer B/G FRET substrate (Life Technologies) was added using a Flying Reagent Dispenser (Aurora Discovery, San Diego, CA) and the plates were incubated at room temperature for 1.5 hr. Fluorescence intensity (405 nm excitation, 460 nm and 530 nm emissions) was measured using an Envision plate reader (PerkinElmer, Shelton, CT). For cytotoxicity, 3 ul/well of CellTiter-Glo reagent was added into the assay plates using an FRD. After 30 min incubation at room temperature, the luminescence intensity was measured using a ViewLux plate reader (PerkinElmer).
A general note: In qHTS, concentration-response curves come from the screen itself.
Consider `CCCCOC(C)=O`, for which the result was inactive.

Regarding `CC(=O)CN(CC(C)=O)N=O`, the compound was called inactive.

Regarding `COP(=O)(OC)O/C(C)=C/C(=O)N(C)C`, the result was inactive.

As to `O=c1[nH]oc2c1CCNC2`, the compound was classed as inactive.

`CCOC(=O)C(Cl)Cc1cc(-n2nc(C)n(C(F)F)c2=O)c(F)cc1Cl` (stereo not given): the result was inactive.

With `O=C1CC(=O)NC(=O)N1`, the result was inactive.

Turning to `CC[C@H](O)C(C[C@H](C)N(C)C)(c1ccccc1)c1ccccc1`, the call was inactive.

Turning to `CC(C)[N+](C)(CCC(C(N)=O)(c1ccccc1)c1ccccc1)C(C)C`, the result was inactive.

For the compound `O=C(O)C(Cl)Br` (stereo not given), the result was inactive.

In the case of `CS(=O)(=O)Cl`, the compound was called inactive.

Regarding `C[C@H](CN1CCOCC1)C(C(=O)N1CCCC1)(c1ccccc1)c1ccccc1`, the call was inactive.

In the case of `BrCCc1ccccc1`, the call was inactive.

With `Clc1cc2c(cc1Cl)Oc1cc(Cl)c(Cl)cc1O2`, the activity, negative = cytotoxic was -0.991% [at 0.281 µM] (inactive).

For `CCOC(=O)COc1ccc(Cl)cc1Cl`, the result was inactive.

As for `C=CC=O`, the outcome was inactive.

As to `CCN1CCCC1CNC(=O)C(O)(c1ccccc1)c1ccccc1` (stereo not given), the call was inactive.

As to `CCCCCCC(=O)CCCCCC/C=C/C[C@@H](O)[C@H](O)[C@@](N)(CO)C(=O)O`, the compound was classed as inactive.

For the compound `BrCc1ccc(Br)cc1`, the outcome was inactive.

With `C[C@H](N)C(=O)c1ccccc1`, the result was inactive.

Regarding `ClCOCCl`, the outcome was inactive.

Take `O=C(Cl)C(Cl)(Cl)Cl`: the outcome was inactive.

As for `CCCCCCC1CCOC1=O` (stereo not given), the compound was classed as inactive.

Turning to `C[N+]1(C)CCCCC1`, the result was inactive.

As for `CCN[C@@H](C)Cc1ccccc1`, the result was inactive.

Consider `COc1ccc(CN2CCNCC2)c(OC)c1OC`, for which the call was inactive.

On to `COc1ccc(C=O)cc1O`, for which the call was inactive.

On to `O=c1[nH]c2ccccc2n1C1CCNCC1`, for which the call was inactive.

Turning to `Oc1ccc2c3c1O[C@H]1[C@@H](O)C=C[C@H]4[C@@H](C2)NCC[C@@]341`, the compound was classed as inactive.

As for `O=[N+]([O-])CCO`, the result was inactive.

For the compound `CCN(CCO)CCn1c(Cc2ccccc2)nc2c1c(=O)n(C)c(=O)n2C`, the result was inactive.

As to `O=C/C=C/c1ccco1`, the call was inactive.

On to `ClC(Cl)(Cl)Cl`, for which the compound was called inactive.

For `CCOC(=O)CCl`, the compound was classed as inactive.

Turning to `CCCOC(=O)c1cncn1C(C)c1ccccc1` (stereo not given), the result was inactive.

As to `CN(C)CCN(C)C`, the outcome was inactive.

Regarding `C=C(Cl)CSC(=S)N(CC)CC`, the compound was classed as inactive.

For the compound `O=P(O)(O)c1ccccc1`, the compound was called inactive.

Turning to `CCOC(=O)NC(C)(C)Cc1ccc(Cl)cc1`, the compound was called inactive.

Consider `C[C@H]1CCCC(=O)CCC/C=C/c2cc(O)cc(O)c2C(=O)O1`, for which the result was inactive.

For the compound `COc1ccc2c(C(=O)c3ccc(Cl)cc3)c(C)n(CC(=O)O)c2c1`, the compound was called inactive.

These data come from PubChem BioAssay (Tox21).
